Source: PubChem BioAssay
Only some compounds are listed: those with a hit (about 12% of all), similar ones and a draw of the others.
PLK1 PBD inh: PLK1 (human) polo-box domain binding inhibition. AID 720504. hit rate 2.8% among 360,000. Potency, µM, without a hit: max response, negative = inhibition, usual class: inhibitors. Plk1 PBD binding of FITC phosphopeptide, fluorescence polarization; note: potency is the fitted concentration of half-maximal effect; series mostly up to about 57 µM; % is set by controls: 0 for no effect and ±100 for the full control effect; nearly all actives have a fitted effect of over 65% in size
Target sequence (P53350 whole entry, looked up, the tested form may be a part): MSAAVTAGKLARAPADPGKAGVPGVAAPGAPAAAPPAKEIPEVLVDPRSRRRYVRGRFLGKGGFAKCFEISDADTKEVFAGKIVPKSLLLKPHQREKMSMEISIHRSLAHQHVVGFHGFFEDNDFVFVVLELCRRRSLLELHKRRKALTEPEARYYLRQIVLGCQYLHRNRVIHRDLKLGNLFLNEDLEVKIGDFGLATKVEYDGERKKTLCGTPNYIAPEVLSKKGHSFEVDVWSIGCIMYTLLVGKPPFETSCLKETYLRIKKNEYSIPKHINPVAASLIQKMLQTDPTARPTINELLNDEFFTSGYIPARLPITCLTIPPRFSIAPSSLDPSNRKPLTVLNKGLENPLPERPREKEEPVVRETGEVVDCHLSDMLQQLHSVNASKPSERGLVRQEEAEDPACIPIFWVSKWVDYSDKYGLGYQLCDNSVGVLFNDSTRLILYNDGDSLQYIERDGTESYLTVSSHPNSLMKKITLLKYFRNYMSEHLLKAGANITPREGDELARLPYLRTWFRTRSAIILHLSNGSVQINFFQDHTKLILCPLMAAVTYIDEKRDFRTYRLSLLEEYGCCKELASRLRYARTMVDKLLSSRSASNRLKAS
JMJD2A Tudor inh: JMJD2A Tudor domain (human) inhibition | O75164 | AlphaScreen JMJD2A-Tudor / H3K4me3 peptide binding | Potency, µM (doses to about 114 µM), inactives show at the top dose activity change, negative = inhibition, actives largely listed as inhibitors | hit rate 4.4% among 390,000; note: potency is the fitted concentration of half-maximal effect; % is set by controls: 0 for no effect and ±100 for the full control effect; nearly all actives have a fitted effect of over 50% in size
PI5P4Ka inh: inhibitors of human PI5P4K alpha. P48426. PI5P4Kalpha enzyme, ADP-Glo luminescence, 60 min; hits give low values. max response, %. hit rate 1.2% among 330,000. AID 652105; active = max response of -50% or lower; inconclusive = between -30% and -50%; inactive = -30% or higher; note: value at the top dose of about 77 µM; % is set by controls: 0 for no effect and ±100 for the full control effect
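Reactions run in 0.038 M HEPES pH 7.4, 0.28 mM EGTA, 0.1% CHAPS and 5% DMSO, with PI5P4Kalpha, substrate, compound and 5 microM ATP final, one hour at room temperature. Readout is ADP-Glo luminescence.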
G9a inh: inhibitors of human histone lysine methyltransferase G9a; hit rate 8.8% among 350,000; Potency, µM (series often up to 102 µM), inactives show at the top dose activity, negative = inhibition, hits mostly inhibitors; G9a H3K9 monomethylation, AlphaScreen, 2 h; Q96KQ7; AID 504332; note: potency is the fitted concentration of half-maximal effect; % is set by controls: 0 for no effect and ±100 for the full control effect; nearly all actives have a fitted effect of over 75% in size
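Compounds were preincubated with 20 nM G9a for 15 min, after which biotinylated H3K9 peptide (500 nM) and SAM (20 uM) started a 2 h room-temperature reaction. Monomethylated product was quantified by antibody-based AlphaScreen chemiluminescence.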
HP1b binding inh: blocks HP1-beta chromodomain binding to methylated histone tails. P83916. AID 540317. AlphaScreen HP1-beta / biotin-H3K9me3 peptide binding. hit rate 0.56% among 390,000. Potency, µM (series often up to 114 µM), for inactives: top-dose activity change, negative = inhibition, hits mostly inhibitors; note: potency is the fitted concentration of half-maximal effect; nearly all actives have a fitted effect of over 70% in size
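Compound inhibition of the preformed complex between 50 nM HP1-beta and 50 nM biotinylated H3K9me3 peptide was read by AlphaScreen. Buffer was PBS pH 7.4 with 0.01% Tween-20. Incubations ran 30 min at room temperature, with 10 ug/mL donor/acceptor beads.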
BAZ2B block: BAZ2B (human) inhibition; Q9UIF8; AlphaScreen BAZ2B-H3K14Ac peptide displacement; Potency, µM (titrated, usually from 114 µM), for the others: top-dose activity change, negative = inhibition, usual class: inhibitors; hit rate 4.4% among 360,000; note: potency is the fitted concentration of half-maximal effect; % is set by controls: 0 for no effect and ±100 for the full control effect; nearly all actives have a fitted effect of over 60% in size
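Protein-peptide AlphaScreen: BAZ2B 50 nM, b-H3K14Ac 50 nM, 1x PBS pH 7.4 + 0.01% Tween-20. Preincubation 30 min RT; cpd 30 min RT (top 110 uM); beads 20 min RT, light-protected.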
Numbers without * were called inactive; ? = inconclusive; . = no result given; [ ] = another dose, or the depositor's remark. Unless noted, calls come from the whole dose curve; as a rule, active = well fitted curve in the direction sought with a large enough effect; inconclusive = small, poorly fitted or top-dose-only effect, or another doubt; inactive = no such curve, though single readings can be large; an effect the other way counts as inactive or inconclusive.

SMILES | PLK1 PBD inh | JMJD2A Tudor inh | PI5P4Ka inh | G9a inh | HP1b binding inh | BAZ2B block
CN(C)c1ccc(/C=N/NC(=O)c2sccc2-n2cccc2)cc1 | -14% | -17% | 1 | 28µM* | 17% | -24%
Cc1oc(/C=N/NS(=O)(=O)c2ccccc2)cc1Br | -5% | -24% | -11 | 16µM* | 6% | -35%
Cc1cc(C)c2c(=O)cc(C(=O)NCCc3ccc(S(N)(=O)=O)cc3)oc2c1 | . | 2% | . | 4%[59 µM] | 44% | -14%
COc1ccc(CCNC(=O)c2cc(S(=O)(=O)N3CCCC(C)C3)cn2C)cc1OC (stereo unspecified) | . | -12% | . | -3%[59 µM] | 24%[57 µM] | -13%
O=C1c2ccc(Oc3cccc([N+](=O)[O-])c3)cc2C(=O)N1c1ccccn1 | 11µM* | ? | -11 | ? | -4% | -16%
Cc1[nH]c2ccccc2c1/C=N/Nc1nncn1N | -10% | -29% | 5 | 35µM* | 17% | 50µM*
CCOc1ccccc1-n1c(SCC(=O)N2CCOCC2)nc2ccccc2c1=O | 2% | -10% | 0 | 16% | 14% | 6%
Cc1cc(N(CCO)CCO)nc(-n2nc(C)cc2C)n1 | -11% | ? | 1 | 40µM* | 52% | -15%
O=C(NC1CC1)c1sc2cc([N+](=O)[O-])ccc2c1Cl | 1% | -9% | -3 | -4% | 7% | -30%
Cc1ccc(CCC(=O)Nc2ccc(Cl)cc2)o1 | 2% | -10% | 2 | ? | 7% | ?
COc1ccc2c(ccc[n+]2CC(=O)c2ccccc2)c1 | 6% | 8% | -1 | -5% | 41% | -26%
COc1ccc(N2CCN(C(=O)c3ccc(S(=O)(=O)N4CCOCC4)cc3)CC2)cc1 | -8% | -27% | . | 8.9µM* | -17% | -28%
COc1ccccc1NC(=O)CSc1ncc(CO)n1Cc1ccc(F)cc1 | 9.5µM* | ? | -8 | -6%[0.501 µM] | 1% | ?
CC1(c2ccccc2)NC(=O)N(CC(=O)NNC(=O)c2ccccc2)C1=O (stereo unspecified) | 0% | -4% | 4 | 0% | 22% | -16%
O=S(=O)(c1ccc2c(Cl)cccc2c1)N1CCN(c2nc(-c3cccs3)nc3ccccc23)CC1 | . | -5% | . | . | 17% | .
Cc1ccc(C(=O)c2no[n+]([O-])c2C(=O)c2ccc(C)cc2)cc1 | ? | -23% | -5 | 40µM* | -13% | ?
CCOC(=O)C1CCCN(c2c(C(=O)c3ccccc3)cnc3ccc(OC)cc23)C1 (stereo unspecified) | -21% | -32% | 4 | 56µM* | 39% | ?
COc1ccc(-c2[nH]ncc2C(=O)NCc2ccccc2C)cc1 | . | -14% | . | 5%[59 µM] | 14% | -2%
NCC(c1ccco1)c1c[nH]c2ccccc12 (stereo unspecified) | 1% | -23% | -13 | -5%[59 µM] | 14% | -9%
CCOC(=O)C1=C(Cc2ccc(OC)cc2)C(=O)c2ccccc2C1=O | 12µM* | 40µM* | . | 2.8µM* | 18µM* | 22µM*
O=S(=O)(c1cccs1)N1CCN(c2ccccc2)CC1 | -8% | -7% | 7 | 12% | 2% | 0%
CCC1Nc2ncnc(N3CCCCC3)c2N(Cc2ccc(Cl)cc2)C1=O (stereo unspecified) | -7% | ? | 0 | . | 56% | .
N#Cc1cccc(NC(=O)COC(=O)CCc2nc3ccccc3c(=O)[nH]2)c1 | -16% | -1% | 0 | 13µM* | 45% | -29%
Cc1cc(N=Nc2ccc(Cl)cc2)cc(CN2CCCC2)c1O | -2% | 28µM* | 10 | . | 20µM* | 10µM*
CCCCNS(=O)(=O)c1ccc2nc(SCC(N)=O)[nH]c2c1 | -9% | -15% | 5 | -2% | 7%[57 µM] | -11%
